Measurements: PubChem BioAssay AID463173 (ICCB-Longwood Screening Facility, Harvard Medical School, 2010)
Out of some 52,000 compounds screened, about 1,700 (3.3%) were called active. What follows is part of a selection rich in actives, with near analogues and random picks from the rest. Unmarked numbers belong to inactive results. Rule as the data show it: active = survival mostly below about 52% (no sharp cut-off); inactive = mostly above about 56%.

tested on: Wild type; assay: growth inhibition of S. aureus wild type versus tarO mutant, primary screen, teichoic acid synthesis inhibitors, RN4220, OD600 (AID 463173); details: S. aureus RN4220 wild type/DeltatarO growth, OD600, 18 h, hits give low values, screened at 18.75 µg/mL (by protocol)

Row | Structure (SMILES) | survival
1 | CCOC(=O)c1cnc2c(Cl)c(Cl)ccc2c1Nc1ccc(N(C)C)cc1 | 80%
2 | O=C(O)CN1C(=O)/C(=N\N2C(=O)CSC2=S)c2ccccc21 | 90%
3 | Cc1nnc(NC(=O)CCCN2C(=O)/C(=C/c3cccs3)SC2=S)s1 | 107%
4 | Cc1ccccc1CN1C(=O)c2ccccc2Sc2ccc(C(=O)N3CCCC3)cc21 | 85%
5 | COc1ccc(NC(=S)N(Cc2ccco2)Cc2cc3cc(C)c(C)cc3[nH]c2=O)cc1 | 103%
6 | Cc1nc2c(C(=O)NCCc3ccc(Cl)cc3)c[nH]n2c(=O)c1Cc1ccc(Cl)cc1 | -14% (active)
7 | COc1ccc(C(=O)N2CCN(C(=O)COc3ccccc3)CC2)cc1OC | 79%
8 | COc1cc2c(cc1NS(=O)(=O)c1cccc(C#N)c1)n(C)c(=O)n2C | 76%
9 | On1c2c(c3c4nonc4ccc31)CCCC2 | 8% (active)
10 | Cc1cc(C)c(NS(=O)(=O)c2ccc3c(c2)NC(=O)CCS3)c(C)c1 | 60%
11 | Cc1ccc(O)c(NC(=O)COCc2cc(-c3ccco3)on2)c1 | 87%
12 | COc1ccc(OC)c(NC(=O)CSC2=Nc3ccccc3C3=NC(CCC(=O)NCCc4ccccc4)C(=O)N23)c1 (stereo not drawn) | 73%
13 | Cc1ccc(NC(=O)CCC(=O)N2Cc3ccccc3Oc3ncccc32)cc1 | 22%
14 | Cc1ccn2c(Nc3ccccc3C)c(-c3ccc(N4CCOCC4)cc3)nc2c1 | 113%
15 | Cc1ccccc1C(=O)Nc1sc2c(c1C(=O)N1CCC(C)CC1)CCC(C)C2 (stereo not drawn) | 0% (active)
16 | Cc1ccc(-n2c(SCC(=O)N3CCC(C)CC3)nc3c([nH]c4ccccc43)c2=O)cc1 | -6% (active)
17 | CCc1nc2sc3c(N4CCCCC4)ncnc3c2c2c1CCCC2 | 136%

Row | Structure (SMILES) | survival
18 | COc1ccc(CCNC(=O)C2COc3ccccc3C2)cc1OC (stereo not drawn) | 59%
19 | COc1ccc(N2CCN(CC(O)COc3ccc(C(C)C)c(C)c3)CC2)cc1 (stereo not drawn) | 85%
20 | Clc1ccccc1Nc1ncnc2c1nc1n2CCCCC1 | 0% (active)
21 | Cc1ccc(-c2cnc(NCc3c(F)cccc3Cl)n2C)cc1 | -12% (active)
22 | COC(=O)c1cccc2c1NC(c1cccnc1)C1CC=CC21 (stereo not drawn) | 111%
23 | O=C(Nc1ccccc1F)C(Cc1ccccc1)n1cccc1 (stereo not drawn) | 85%
24 | CCc1nnc(SCc2ccc(F)cc2Cl)c2cc3sccc3n12 | 93%
25 | CCN(c1ccccc1C)S(=O)(=O)c1nnc(NC(=O)c2ccc(OC)c(OC)c2)s1 | 42%
26 | COc1cccc(C2C(C(=O)Nc3ccc(C)cc3C)=C(C)Nc3c(C(=O)Nc4cccc(C)c4)cnn32)c1OC (stereo not drawn) | 78%
27 | COc1cc(NC(=O)c2c(C)nn(-c3ccc(F)cc3)c2-n2cccc2)cc(OC)c1 | 70%
28 | COc1ccc(-c2nc(CSCC(=O)NCCc3ccc(C)cc3)c(C)o2)cc1OC | 72%
29 | O=C(Nc1ccccc1NC(=O)c1cccs1)c1cccs1 | 111%
30 | O=C(c1cnc2c(c1)COc1ccccc1-2)c1ccccc1O | 5% (active)
31 | O=C(c1ccc(Cl)cc1)n1nc(-c2ccco2)nc1NCc1cccs1 | 87%
32 | Cc1ccc(N2CCN(S(=O)(=O)c3nnc(NC(=O)c4ccc(C(C)C)cc4)s3)CC2)cc1 | 82%
33 | CCOC(=O)c1cnc2c(C)c(Cl)ccc2c1NCCc1ccc(OC)c(OC)c1 | 4% (active)
